Test: A549 cell viability effects, profiling panel, calcein-AM fluorescence, 48 h, basal (AID 1162); note: test concentration not given here
Settings: higher = more signal

For `COCCOC(=O)N1C(=O)[C@@]2(c3cc(C#Cc4ccc(OC)cc4)ccc31)[C@H](c1ccc(OCCO)cc1)N1[C@H](c3ccccc3)[C@H](c3ccccc3)OC(=O)[C@H]1[C@@H]2C(=O)NC[C@H](O)c1ccccc1`, which z-score is on record?
The z-score was 0.0843.

Which z-score does the source give for `CC1CC/C=C\[C@H]2OC34C=CCN(Cc5ccccc5)C(=O)[C@H]3N(CCCCCCO)C(=O)[C@@H]4C2C(=O)O1` (stereo partly specified) here?
The z-score was 1.3.

Which z-score does the source give for `[N-]=[N+]=Nc1ccccc1[C@@H]1OC(c2ccc(OCCCO)cc2)=N[C@]1(CCS(=O)(=O)c1ccccc1)C(=O)NCC(O)CO` (stereo partly specified) here?
Its z-score is -0.149.

For `COC(=O)[C@@]1(Cc2ccccc2)[C@H]2c3cc(C(=O)N(C)C)n(CCSC(=N)N)c3C[C@H]2CN1C(=O)c1ccccc1`, which z-score is on record?
The z-score was -0.944.

With `CC(C)[Si](C#CCCc1ccccc1)(O[C@H](c1ccccc1)c1cn(Cc2ccccc2)nn1)C(C)C` as the molecule, how does the z-score read?
The z-score was -0.865.

Which z-score does the source give for `O=C(NCc1ccc(F)cc1)[C@H]1C[C@H]2C(=O)N3CCC[C@H]3C(=O)N2[C@H]1c1ccc(O)cc1` here?
The z-score was -0.965.

Which z-score does the source give for `COC(=O)[C@]1(Cc2ccccc2)N=C(c2ccc(OCCCO)cc2)O[C@@H]1c1ccccc1CN=[N+]=[N-]` here?
The z-score was -3.63.

Which z-score does the source give for `CC(C)C[C@@H]1NC(=O)[C@@H]2C[C@H](C(=O)NCCCCCCNC(=O)CS)[C@H](c3cccc(OCCO)c3)N2C1=O` here?
The z-score was 0.028.

For `O=C1O[C@@H](c2ccccc2)[C@@H](c2ccccc2)N2[C@@H](c3ccc(OCCO)cc3)[C@]3(C(=O)Nc4ccc(C#CCCO)cc43)[C@@H](C(=O)O)[C@H]12`, which z-score is on record?
Its z-score is 1.35.

With `CCCC[C@H]1C[C@@H]1[C@@H]1N(C(C)=O)[C@H](c2cccc(OC)c2)CC12CC2` as the molecule, how does the z-score read?
The z-score was -1.54.

With `C=C(COC)/C(=C/C[C@@H](OC(C)=O)c1ccccc1OCCO)c1cnc2ccccc2c1` as the molecule, how does the z-score read?
Its z-score is 0.106.

For `CN(C)CCCNC(=O)[C@@]1(C)c2ccccc2C(=O)N(Cc2ccc(OC(F)(F)F)cc2)[C@H]1c1ccc(CO)cc1`, which z-score is on record?
The z-score was 0.173.

Which z-score does the source give for `C=CC[C@]1(C(=O)NCC(O)CO)COC(c2ccc(OCCCO)cc2)=N1` (stereo partly specified) here?
Its z-score is -0.188.

For `C=CCC(OC(C)=O)[C@@H]1[C@@H](N(Cc2cccc3ccccc23)C(=O)c2ccc(-c3ccccc3)cc2)c2cc(OCCCO)ccc2N1C(=O)Cc1ccc2ccccc2c1` (stereo partly specified), which z-score is on record?
Its z-score is -0.217.

Which z-score does the source give for `CCCCCC1=C2CNC(CC(C)C)(C(=O)OC)C=C2C(C)C1=O` (stereo unspecified) here?
Its z-score is -0.659.

Which z-score does the source give for `CN1C(=O)[C@@H]2[C@@H](CC(COc3ccccc3)=C3[C@@H](CCc4ccccc4)OB(O)C[C@@H]32)C1=O` here?
The z-score was 0.231.

For `COC(=O)[C@@]1(Cc2ccc(OC)cc2)[C@H]2c3cc(C(=O)N4CCCC4)n(Cc4ccc(C(F)(F)F)nc4)c3C[C@H]2CN1C(=O)c1ccccc1`, which z-score is on record?
The z-score was -1.3.

Which z-score does the source give for `C=CCC(OC(C)=O)[C@@H]1[C@@H](N(Cc2cc3ccccc3o2)C(=O)Cc2ccc(OC)cc2)c2cc(OCCCO)ccc2N1C(=O)c1ccc2ccccc2n1` (stereo partly specified) here?
Its z-score is 0.542.

With `[N-]=[N+]=Nc1ccccc1[C@@H]1OC(c2ccc(OCCCO)cc2)=N[C@]1(Cc1ccccc1)C(=O)NCCN1CCOCC1` as the molecule, how does the z-score read?
The z-score was -0.975.

For `COc1ccc(C(=O)Nc2cccc(CN3C(=O)[C@]4(O[C@H](CC(=O)N5Cc6ccccc6C[C@H]5CO)[C@@H]([Si](C)(C)c5ccc(OC)cc5)[C@@H]4C)c4ccccc43)c2)cc1`, which z-score is on record?
Its z-score is -0.969.

For `C=CCN1C(=O)[C@@]2(O[C@@H](CCn3cc([C@H](O)c4ccccc4)nn3)[C@H]([Si](C)(C)c3ccc(OC)cc3)[C@H]2C)c2cc(N3C(=O)c4cccc5cccc3c45)ccc21`, which z-score is on record?
Its z-score is 0.248.

For `CC(C)(C)N1CC=CC23O[C@@H]4/C=C\CCCOC(=O)C4[C@H]2C(=O)N(CCCCCO)[C@@H]3C1=O` (stereo partly specified), which z-score is on record?
Its z-score is -0.373.

With `CN(C)CCCC[C@@H]1NC(=O)[C@@H]2C[C@H](C(=O)NCCCCCCNC(=O)CS)[C@H](c3ccc(O)cc3)N2C1=O` as the molecule, how does the z-score read?
Its z-score is -0.121.

Which z-score does the source give for `CC1CC/C=C\[C@H]2OC34C=CCN(CCN5CCOCC5)C(=O)[C@H]3N(CCCO)C(=O)[C@@H]4C2C(=O)O1` (stereo partly specified) here?
Its z-score is -0.451.

For `COc1ccccc1CN1C(=O)c2ccccc2[C@](Cc2ccccc2I)(C(=O)NCC(C)C)[C@@H]1c1ccc(CO)cc1`, which z-score is on record?
Its z-score is 1.26.

For `COCC(=C=CC[C@H](O)c1ccccc1OCCO)C[C@H](O)COCc1ccccc1`, which z-score is on record?
The z-score was 0.428.

With `O=C(NC1CC1)[C@@H]1c2ccccc2C(=O)N(Cc2ccc(OC(F)(F)F)cc2)[C@H]1c1ccc(CO)cc1` as the molecule, how does the z-score read?
The z-score was 1.1.

For `O=C1C2C=CC(C(O)c3c(F)cccc3Cl)N(Nc3ccc([N+](=O)[O-])cc3)C2C(=O)N1c1ccccc1` (stereo unspecified), which z-score is on record?
Its z-score is -1.

Which z-score does the source give for `C[C@@H]1NC(=O)C([C@@H](C)OCc2ccccc2)NC(=O)[C@@]23C(=O)N[C@@H](Cc4ccccc4)C2[C@H](C)[C@@]2(C)O[C@H]2C3/C=C/C/C=C\CNC1=O` (stereo partly specified) here?
Its z-score is -0.405.

For `CC1CC/C=C\[C@H]2OC34C=CCN(c5ccc(Cl)cc5)C(=O)[C@H]3N(CCCCCCO)C(=O)[C@]4(C)C2C(=O)O1` (stereo partly specified), which z-score is on record?
Its z-score is 0.943.

With `CC1=C([C@H](O)CCc2ccccc2)[C@H](CO)n2c(=O)n(-c3ccccc3)c(=O)n2C1` as the molecule, how does the z-score read?
The z-score was 0.229.

With `CCOC(=O)C[C@H]1[C@H](OC(=O)Cc2ccc3c(c2)OCO3)[C@@H](NC(=O)Cc2ccc(OC)cc2)c2cc(OCCCO)ccc2N1C(=O)Cc1ccc(OC)cc1` as the molecule, how does the z-score read?
The z-score was 2.07.

Which z-score does the source give for `COc1ccc(C(O)C2C=CC3C(=O)NC(=O)C3N2Nc2ccc(Cl)cc2Cl)c2ccccc12` (stereo unspecified) here?
Its z-score is -1.88.

Which z-score does the source give for `C=C1C(=O)C=C2CN(C(=O)c3ccccc3)[C@@](Cc3ccc(OC)cc3)(C(=O)OC)[C@@H]12` here?
The z-score was -1.92.

For `COC(=O)[C@@]1(Cc2ccccc2)[C@H]2c3cc(C(=O)N(C)C)n(Cc4ccc(S(C)(=O)=O)cc4)c3C[C@H]2CN1C(=O)c1ccccc1`, which z-score is on record?
The z-score was -1.12.

With `CCCNC(=O)[C@@]1(c2ccc([N+](=O)[O-])cc2)CC(=O)N(C(C)C)[C@@H]1c1ccc(CO)cc1` as the molecule, how does the z-score read?
The z-score was 0.186.
